This note sets out measurements from PubChem BioAssay (NCATS).

For test [1], the system named is CRL-7250. Nature of the test: Cytotoxic Profiling of Annotated Libraries Using Quantitative High-Throughput Screening (AID 1296008). As to conditions: Five cell lines viability, CellTiter-Glo ATP luminescence, 48-72 h; max response: hits give low values. The method in brief: (§1)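 Cytotoxicity was measured as CellTiter-Glo ATP luminescence, read after 10 min at room temperature. Compound treatment of the cells lasted 48 or 72 hr at 37 degrees Celsius in a qHTS format.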
A general note: ATP-based viability assays read luminescence as a measure of living cells.

Test [2] relates to HEK293. The description is as above. The settings on record: Five cell lines viability, CellTiter-Glo ATP luminescence, 48-72 h; max response: hits give low values. Put shortly: as §1
Test [3] relates to HaCat. Described as above. As to conditions: Five cell lines viability, CellTiter-Glo ATP luminescence, 48-72 h; max response: hits give low values. The method in brief: as §1
For test [4], the system named is KB-3-1. The description is as above. The settings on record: Five cell lines viability, CellTiter-Glo ATP luminescence, 48-72 h; max response: hits give low values. Put shortly:
as §1

In test [5] the test system is NIH3T3. The test is described as above. The settings on record: Five cell lines viability, CellTiter-Glo ATP luminescence, 48-72 h; max response: hits give low values. The method in brief:
as §1

For test [6], the system named is MCC-13. Nature of the test: qHTS assay to identify novel small-molecules to repurpose for Merkel cell carcinoma treatment (AID 1296009). The settings on record: MCC and control cell lines, CellTiter-Glo viability, 72 h; series mostly up to 46 µM. Put shortly:
(§2)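 After compound transfer in DMSO, plates were kept 72 hr at 37 degree celsius. Luminescent ATP signal from CellTiter-Glo served as viability measure, normalized against DMSO and no-cell controls.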

Test [7] has as its system MCC-26. Described as above. The settings on record: MCC and control cell lines, CellTiter-Glo viability, 72 h; series mostly up to 46 µM. Put shortly: as §2

Values joined by “and” are separate entries in the source; they are usually repeats but may differ in a detail not shown here. Equal values may be shown once. Records with an inconclusive call do not appear. Values without a mark were called inactive. Active and inactive are the calls of the source. Calls follow the shape of the dose curve; as a rule, active = well fitted inhibition curve with a large enough effect; inconclusive = small, poorly fitted or top-dose-only effect; inactive = flat fitted curve, though single readings scatter.
% is scaled to controls: 0 for no effect and ±100 for the full control effect; potency is read from the fitted curve at half-maximal effect.
Also: nearly all actives have a fitted effect of over 60% in size.

As to `C[C@@H](Oc1cc(-c2cnn(C3CCNCC3)c2)cnc1N)c1c(Cl)ccc(F)c1Cl`, the Potency in test [1] was 11.8 µM (active) and 20.6 µM (active) and 23.1 µM (active); in test [2], 4.18 µM (active) and 4.11 µM (active) and 5.8 µM (active); in test [3], 13 µM (active) and 10.3 µM (active); in test [4], 6510 nM (active); in test [5], 3.72 µM (active) and 2.91 µM (active) and 5.17 µM (active). The Potency result in test [6] is “inactive”.
Consider `COc1cc(Nc2ncc(F)c(Nc3ccc4c(n3)N(COP(=O)(O)O)C(=O)C(C)(C)O4)n2)cc(OC)c1OC`, for which the Potency in test [1] was 1.48 µM (active) and 3.66 µM (active); in test [2], 3.72 µM (active) and 7.31 µM (active); in test [3], 4.69 µM (active) and 4.61 µM (active); in test [4], 4110 nM (active); in test [5] it was 2.06 µM (active). In addition, in test [6], the Potency entry was “inactive”.
In the case of `CN1CC[C@@H](c2c(O)cc(O)c3c(=O)cc(-c4ccccc4Cl)oc23)[C@@H](O)C1`, the Potency in test [1] was 166 nM (active); in test [2], 148 nM (active); in test [3], 372 nM (active); in test [4] it was 235 nM (active); in test [5] it was 0.526 µM (active); in test [6], 590 nM (active).
Turning to `CC(C)c1cnn2c(NCc3ccccc3)cc(N[C@@H](CO)[C@H](O)CO)nc12`, the Potency in test [1] was 296 nM (active); in test [2] it was 332 nM (active) and 1.03 µM (active); in test [3], 469 nM (active) and 4.11 µM (active); in test [4], 731 nM (active); in test [5], 935 nM (active) and 3.66 µM (active); in test [6] it was 1660 nM (active). In addition, the Potency in test [7] is 743 nM (active).
Turning to `Cc1cc(Nc2cc(N3CCN(C)CC3)nc(C=Cc3ccccc3)n2)n[nH]1`, the Potency in test [1] is 5400 nM (active); in test [2] it was 7620 nM (active); in test [3], 2700 nM (active); in test [4], 3030 nM (active); in test [5] it was 6.05 µM (active); in test [6], 9590 nM (active).
For the compound `CCc1c2c(nc3ccc(O)cc13)-c1cc3c(c(=O)n1C2)COC(=O)[C@]3(O)CC`, the Potency in test [1] is 651 nM (active) and 2.64 µM (active); in test [2], 14.6 nM (active) and 16.6 nM (active); in test [3] it was 58 nM (active) and 105 nM (active); in test [4], 291 nM (active) and 235 nM (active); in test [5], 0.731 µM (active); in test [6], 29.6 nM (active). The Potency in test [7] was 37.2 nM (active).
As for `CC(=O)c1c(C)c2cnc(Nc3ccc(N4CCNCC4)cn3)nc2n(C2CCCC2)c1=O`, the max response in test [1] is -3.02%; in test [2] it was -2.77%; in test [3], 1.14%; in test [4], -7.2%; in test [5], 3.53%. The Potency entry in test [6] and in test [7] was “inactive” each time.
Take `CCOC(=O)C1=C(C)NC2=C(C(=O)CC(C)(C)C2)C1c1ccc(-c2ccccc2)cc1` (configuration not stated): the Potency in test [1] was 26.4 µM (active) and 10.3 µM (active); in test [2], 16.6 µM (active) and 2.91 µM (active); in test [3], 7310 nM (active); in test [5] it was 20.9 µM (active) and 5.8 µM (active). Moreover, the compound was called inactive in test [4]. For the same compound, the Potency entry in test [6] and in test [7] was “inactive” throughout.
As for `Nc1nc(-c2nn(Cc3ccccc3F)c3ncccc23)nc(N)c1N1CCOCC1`, the max response in test [1] is -1.46%; in test [2], -2.05%; in test [3] it was -22.5%; in test [4], 6.89%; in test [5], -10.6%. In addition, the Potency result in test [6] and in test [7] was “inactive” throughout.
Take `NC(=O)Nc1cc(-c2cccc(F)c2)sc1C(=O)N[C@H]1CCCNC1`: the Potency was 4.69 µM (active) and 2.06 µM (active) in test [1]; 148 nM (active) and 231 nM (active) in test [2]; 8.33 µM (active) and 1.3 µM (active) in test [3]; 2.09 µM (active) and 1.03 µM (active) in test [4]; 418 nM (active) and 291 nM (active) in test [5]; 14800 nM (active) in test [6]. For the same compound, the Potency in test [7] was 11800 nM (active).
`C=CC(=O)Nc1cccc(Oc2nc(Nc3ccc(N4CCN(C)CC4)cc3)ncc2Cl)c1`: the Potency in test [1] is 4.18 µM (active) and 920 nM (active); in test [2] it was 5.26 µM (active) and 9.2 µM (active); in test [3], 1.18 µM (active) and 2.31 µM (active); in test [4] it was 2.96 µM (active) and 5.8 µM (active); in test [5], 3.72 µM (active) and 6.51 µM (active); in test [6], 7430 nM (active).
As for `C[C@H]1C[C@@H]2[C@@H]([C@@H](O)C[C@@]3(C)[C@H]2CC[C@]3(O)C(=O)CO)[C@@]2(C)C=CC(=O)C=C12`, the max response in test [1] is -0.811%; in test [2], -9.41%; in test [3], -11.8%; in test [4] it was -1.28% and 2.95%. For the same compound, in test [5], the result was inactive. In addition, the Potency result in test [6] and in test [7] was “inactive” in each case.
Consider `COc1ccc(C=Cc2cc(OC)c(OC)c(OC)c2)cc1O`, for which the max response in test [1] was -82.4%; in test [2], -79.1%; in test [3], -0.114%; in test [5], -49.1%. For the same compound, in test [4], the Potency was 1 nM (active). Further, the Potency result in test [6] was “inactive”.
As for `C=CCn1c(=O)c2cnc(Nc3ccc(N4CCN(C)CC4)cc3)nc2n1-c1cccc(C(C)(C)O)n1`, the max response in test [1] was -7.63%. Moreover, the Potency is 235 nM (active) and 920 nM (active) in test [2]; 332 nM (active) and 1.64 µM (active) in test [3]; 264 nM (active) in test [4]; 469 nM (active) and 1.16 µM (active) in test [5]; 6620 nM (active) in test [6].
`CC[C@@H]1C(=O)N(C)c2cnc(Nc3ccc(C(=O)NC4CCC(N5CCN(CC6CC6)CC5)CC4)cc3OC)nc2N1C(C)C` (some centres not stated): the Potency is 332 nM (active) and 14.6 µM (active) in test [1]; 26.4 nM (active) and 20.6 nM (active) and 13 nM (active) in test [2]; 59 nM (active) in test [3]; 11.8 nM (active) and 4.6 nM (active) in test [4]; 2.64 µM (active) and 1.46 µM (active) and 1.3 µM (active) in test [5]; 469 nM (active) in test [6].
